# Measured values as given in PMC7862700, “An all-to-all approach to the identification of sequence-specific readers for epigenetic DNA modifications on cytosine”.
# Assays:
# Assay in all cases: DAPPL (digital affinity profiling via proximity ligation, sequencing); 10 mM Tris-HCl pH 7.5, 50 mM NaCl, 1 mM DTT, 4% glycerol, room temperature, 30 min; GST-TFs on glutathione beads, 16-mer random dsDNA library, 0.1% formaldehyde crosslink after washing; high values mean tight binding
# FLI1 = target: T1, FLI1 (Homo sapiens, UniProt Q01543 1-452); conditions: protein: recombinant; tags: N-terminal GST; dsDNA, one strand shown
# T1 sequence: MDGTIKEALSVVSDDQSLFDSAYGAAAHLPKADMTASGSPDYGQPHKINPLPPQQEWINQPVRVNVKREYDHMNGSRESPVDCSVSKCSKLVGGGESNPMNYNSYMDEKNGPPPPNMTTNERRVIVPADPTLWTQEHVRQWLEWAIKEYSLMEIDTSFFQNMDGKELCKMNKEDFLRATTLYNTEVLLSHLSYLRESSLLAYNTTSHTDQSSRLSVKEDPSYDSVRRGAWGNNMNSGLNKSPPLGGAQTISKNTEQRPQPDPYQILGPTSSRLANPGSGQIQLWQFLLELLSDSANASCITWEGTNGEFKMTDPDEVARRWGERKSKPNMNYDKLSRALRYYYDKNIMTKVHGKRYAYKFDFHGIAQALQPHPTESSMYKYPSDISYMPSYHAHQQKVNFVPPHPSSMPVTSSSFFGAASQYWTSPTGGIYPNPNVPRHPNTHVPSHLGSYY
# Outline: (§1)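 Sequencing on an Illumina NextSeq500 followed washing, crosslinking with 0.1% formaldehyde, proximity ligation (BsaI/T4 ligase, 1 h, 37 °C) and PCR amplification of pools that had been incubated for 30 min at room temperature with 200 nmole of a random double-stranded 16-mer DNA library in Tris/NaCl/DTT/glycerol buffer. Each pool held DNA-barcoded human transcription factors, expressed in yeast as GST fusions and captured on glutathione beads, plus a tag-only sample. Binding signal is a hexamer's read frequency for a factor divided by its frequency in the tag-only sample.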
# ELK1 = target: T2, ELK1 (Homo sapiens, UniProt P19419 1-428); conditions: protein: recombinant; tags: N-terminal GST; dsDNA, one strand shown
# T2 sequence: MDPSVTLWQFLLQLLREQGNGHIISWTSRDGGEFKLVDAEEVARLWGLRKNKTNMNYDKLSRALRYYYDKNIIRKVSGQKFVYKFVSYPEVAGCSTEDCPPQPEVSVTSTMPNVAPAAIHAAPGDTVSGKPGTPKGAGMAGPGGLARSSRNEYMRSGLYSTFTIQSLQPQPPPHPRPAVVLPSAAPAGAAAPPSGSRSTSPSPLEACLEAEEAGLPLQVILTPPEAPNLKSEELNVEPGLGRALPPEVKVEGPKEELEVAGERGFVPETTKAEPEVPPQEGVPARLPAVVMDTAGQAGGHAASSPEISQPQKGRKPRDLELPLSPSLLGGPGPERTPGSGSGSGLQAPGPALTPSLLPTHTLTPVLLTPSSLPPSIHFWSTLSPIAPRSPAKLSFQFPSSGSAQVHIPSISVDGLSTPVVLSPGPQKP
# Outline: as §1
# GABPA = target: T3, GABPA (Homo sapiens, UniProt Q06546 1-454); conditions: protein: recombinant; tags: N-terminal GST; dsDNA, one strand shown
# T3 sequence: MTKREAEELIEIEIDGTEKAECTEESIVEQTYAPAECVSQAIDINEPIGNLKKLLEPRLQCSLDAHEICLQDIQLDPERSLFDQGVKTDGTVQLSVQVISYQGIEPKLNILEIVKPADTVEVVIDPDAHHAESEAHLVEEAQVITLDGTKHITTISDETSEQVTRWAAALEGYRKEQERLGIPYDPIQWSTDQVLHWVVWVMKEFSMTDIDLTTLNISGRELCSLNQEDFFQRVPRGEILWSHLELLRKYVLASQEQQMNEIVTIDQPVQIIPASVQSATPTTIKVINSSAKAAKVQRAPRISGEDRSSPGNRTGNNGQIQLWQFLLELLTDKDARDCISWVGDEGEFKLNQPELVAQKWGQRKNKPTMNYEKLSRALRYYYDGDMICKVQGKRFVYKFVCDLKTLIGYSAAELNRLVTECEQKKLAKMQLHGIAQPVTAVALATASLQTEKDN
# Outline: as §1
# ERG = target: T4, ERG (Homo sapiens, UniProt P11308 1-479); conditions: protein: recombinant; tags: N-terminal GST; dsDNA, one strand shown
# T4 sequence: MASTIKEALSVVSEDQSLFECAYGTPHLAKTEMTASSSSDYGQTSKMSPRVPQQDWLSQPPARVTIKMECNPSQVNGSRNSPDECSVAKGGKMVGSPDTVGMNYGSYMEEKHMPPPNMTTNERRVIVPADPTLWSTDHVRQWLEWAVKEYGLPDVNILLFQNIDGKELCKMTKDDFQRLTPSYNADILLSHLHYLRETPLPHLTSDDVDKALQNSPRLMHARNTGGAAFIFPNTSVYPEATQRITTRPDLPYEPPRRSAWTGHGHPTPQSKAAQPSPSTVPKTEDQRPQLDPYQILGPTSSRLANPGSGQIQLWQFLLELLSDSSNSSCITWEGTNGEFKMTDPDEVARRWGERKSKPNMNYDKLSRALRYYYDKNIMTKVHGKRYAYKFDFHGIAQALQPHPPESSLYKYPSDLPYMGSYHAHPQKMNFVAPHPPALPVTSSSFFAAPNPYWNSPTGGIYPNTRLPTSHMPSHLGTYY
# Outline: as §1
# ELF1 = ELF1 (Homo sapiens, UniProt P32519 1-619); conditions: protein: recombinant; tags: N-terminal GST; dsDNA, one strand shown
# Outline: as §1
# EHF = target: T5, EHF (Homo sapiens, UniProt Q9NZC4 1-300); conditions: protein: recombinant; tags: N-terminal GST; dsDNA, one strand shown
# T5 sequence: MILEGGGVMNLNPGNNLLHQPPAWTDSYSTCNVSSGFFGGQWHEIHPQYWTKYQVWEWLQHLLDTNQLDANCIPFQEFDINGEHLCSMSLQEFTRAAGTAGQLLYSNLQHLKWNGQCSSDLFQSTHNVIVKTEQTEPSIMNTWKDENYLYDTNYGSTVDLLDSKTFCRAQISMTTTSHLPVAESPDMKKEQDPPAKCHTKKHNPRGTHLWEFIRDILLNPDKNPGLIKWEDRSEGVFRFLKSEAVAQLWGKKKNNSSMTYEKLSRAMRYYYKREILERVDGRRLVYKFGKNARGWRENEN
# Outline: as §1
# SPI1 = SPI1 (Homo sapiens, UniProt P17947 1-270); conditions: protein: recombinant; tags: N-terminal GST; dsDNA, one strand shown
# Outline: as §1
# SPIB = SPIB (Homo sapiens, UniProt Q01892 1-262); conditions: protein: recombinant; tags: N-terminal GST; dsDNA, one strand shown
# Outline: as §1
# ELK3 = target: T6, ELK3 (Homo sapiens, UniProt P41970 1-407); conditions: protein: recombinant; tags: N-terminal GST; dsDNA, one strand shown
# T6 sequence: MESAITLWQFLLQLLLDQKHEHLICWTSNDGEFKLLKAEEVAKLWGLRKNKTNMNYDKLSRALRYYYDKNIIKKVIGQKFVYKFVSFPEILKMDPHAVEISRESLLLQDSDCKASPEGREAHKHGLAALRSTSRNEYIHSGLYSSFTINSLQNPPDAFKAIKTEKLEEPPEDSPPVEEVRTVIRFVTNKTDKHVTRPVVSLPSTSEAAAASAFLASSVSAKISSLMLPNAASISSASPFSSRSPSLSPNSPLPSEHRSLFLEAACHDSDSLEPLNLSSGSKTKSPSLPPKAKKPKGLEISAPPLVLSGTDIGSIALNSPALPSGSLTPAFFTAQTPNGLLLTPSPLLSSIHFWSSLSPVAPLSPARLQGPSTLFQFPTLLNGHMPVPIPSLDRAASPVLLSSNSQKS
# Outline: as §1
# FEV = target: T7, FEV (Homo sapiens, UniProt Q99581 1-238); conditions: protein: recombinant; tags: N-terminal GST; dsDNA, one strand shown
# T7 sequence: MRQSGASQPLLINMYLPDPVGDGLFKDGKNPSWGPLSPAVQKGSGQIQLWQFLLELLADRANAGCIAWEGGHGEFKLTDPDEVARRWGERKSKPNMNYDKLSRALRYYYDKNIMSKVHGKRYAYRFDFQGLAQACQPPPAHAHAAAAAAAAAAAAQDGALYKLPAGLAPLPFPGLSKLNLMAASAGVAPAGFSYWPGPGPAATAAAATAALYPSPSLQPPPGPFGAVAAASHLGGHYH
# Outline: as §1
# ETV5 = ETV5 (Homo sapiens, UniProt P41161 1-510); conditions: protein: recombinant; tags: N-terminal GST; dsDNA, one strand shown
# Outline: as §1
# HSF1 = HSF1 (Homo sapiens, UniProt Q00613 1-529); conditions: protein: recombinant; tags: N-terminal GST; chain copies: 3; dsDNA, one strand shown
# Outline: as §1
# SPIC = target: T8, SPIC (Homo sapiens, UniProt Q8N5J4 1-248); conditions: protein: recombinant; tags: N-terminal GST; dsDNA, one strand shown
# T8 sequence: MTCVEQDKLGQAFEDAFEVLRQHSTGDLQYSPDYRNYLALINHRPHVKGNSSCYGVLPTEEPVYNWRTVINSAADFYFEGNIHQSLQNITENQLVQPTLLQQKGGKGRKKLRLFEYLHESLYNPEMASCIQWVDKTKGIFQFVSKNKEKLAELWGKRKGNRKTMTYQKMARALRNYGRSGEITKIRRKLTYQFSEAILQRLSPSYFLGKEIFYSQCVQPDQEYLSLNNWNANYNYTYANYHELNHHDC
# Outline: as §1
# ELF4 = ELF4 (Homo sapiens, UniProt Q99607 1-663); conditions: protein: recombinant; tags: N-terminal GST; dsDNA, one strand shown
# Outline: as §1
# ELK4 = target: T9, ELK4 (Homo sapiens, UniProt P28324-2 1-405); conditions: protein: recombinant; tags: N-terminal GST; dsDNA, one strand shown
# T9 sequence: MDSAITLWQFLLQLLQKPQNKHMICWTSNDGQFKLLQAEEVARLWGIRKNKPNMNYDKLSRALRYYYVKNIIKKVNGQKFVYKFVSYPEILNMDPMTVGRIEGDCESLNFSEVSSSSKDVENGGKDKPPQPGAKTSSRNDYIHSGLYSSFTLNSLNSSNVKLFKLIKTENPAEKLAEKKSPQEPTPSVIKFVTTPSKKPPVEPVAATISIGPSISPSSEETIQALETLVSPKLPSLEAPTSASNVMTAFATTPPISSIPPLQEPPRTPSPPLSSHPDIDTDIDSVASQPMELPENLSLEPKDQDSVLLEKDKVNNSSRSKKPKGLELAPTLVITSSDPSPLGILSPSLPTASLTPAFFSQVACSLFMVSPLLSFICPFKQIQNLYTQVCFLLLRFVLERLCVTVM
# Outline: as §1
# ETV2 = target: T10, ETV2 (Homo sapiens, UniProt O00321 1-342); conditions: protein: recombinant; tags: N-terminal GST; dsDNA, one strand shown
# T10 sequence: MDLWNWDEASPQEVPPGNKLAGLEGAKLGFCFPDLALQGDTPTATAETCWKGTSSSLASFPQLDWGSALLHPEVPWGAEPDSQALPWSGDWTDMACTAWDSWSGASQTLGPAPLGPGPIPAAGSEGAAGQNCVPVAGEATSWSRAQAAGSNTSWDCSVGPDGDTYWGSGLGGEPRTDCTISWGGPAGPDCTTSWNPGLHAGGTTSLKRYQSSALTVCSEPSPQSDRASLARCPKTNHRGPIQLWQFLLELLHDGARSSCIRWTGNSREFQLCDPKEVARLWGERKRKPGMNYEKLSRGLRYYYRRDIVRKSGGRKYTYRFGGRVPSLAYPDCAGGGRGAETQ
# Outline: as §1
# ELF3 = target: T11, ELF3 (Homo sapiens, UniProt P78545 1-371); conditions: protein: recombinant; tags: N-terminal GST; dsDNA, one strand shown
# T11 sequence: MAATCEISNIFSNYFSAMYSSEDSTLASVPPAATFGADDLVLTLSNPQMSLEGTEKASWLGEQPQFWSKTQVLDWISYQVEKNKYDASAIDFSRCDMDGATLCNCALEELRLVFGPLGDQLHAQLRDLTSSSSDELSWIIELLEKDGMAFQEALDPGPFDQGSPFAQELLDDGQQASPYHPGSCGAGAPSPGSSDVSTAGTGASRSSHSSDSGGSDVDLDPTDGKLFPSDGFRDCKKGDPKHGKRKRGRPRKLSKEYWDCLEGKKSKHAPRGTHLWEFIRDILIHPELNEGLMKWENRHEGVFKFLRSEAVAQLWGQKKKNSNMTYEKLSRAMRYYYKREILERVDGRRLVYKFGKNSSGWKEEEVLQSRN
# Outline: as §1
# CRX = CRX (Homo sapiens, UniProt O43186 1-299); conditions: protein: recombinant; tags: N-terminal GST; dsDNA, one strand shown
# Outline: as §1
# ETV1 = ETV1 (Homo sapiens, UniProt P50549 1-477); conditions: protein: recombinant; tags: N-terminal GST; dsDNA, one strand shown
# Outline: as §1
# Sequence of SPIB (Q01892 whole entry): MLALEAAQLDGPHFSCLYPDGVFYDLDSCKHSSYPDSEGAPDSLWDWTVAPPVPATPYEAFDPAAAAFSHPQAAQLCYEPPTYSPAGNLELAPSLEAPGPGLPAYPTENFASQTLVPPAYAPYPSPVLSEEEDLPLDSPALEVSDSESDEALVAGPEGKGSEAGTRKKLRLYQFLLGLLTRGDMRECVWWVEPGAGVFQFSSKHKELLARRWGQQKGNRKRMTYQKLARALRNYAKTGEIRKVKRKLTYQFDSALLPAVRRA
# Sequence of HSF1 (Q00613 whole entry): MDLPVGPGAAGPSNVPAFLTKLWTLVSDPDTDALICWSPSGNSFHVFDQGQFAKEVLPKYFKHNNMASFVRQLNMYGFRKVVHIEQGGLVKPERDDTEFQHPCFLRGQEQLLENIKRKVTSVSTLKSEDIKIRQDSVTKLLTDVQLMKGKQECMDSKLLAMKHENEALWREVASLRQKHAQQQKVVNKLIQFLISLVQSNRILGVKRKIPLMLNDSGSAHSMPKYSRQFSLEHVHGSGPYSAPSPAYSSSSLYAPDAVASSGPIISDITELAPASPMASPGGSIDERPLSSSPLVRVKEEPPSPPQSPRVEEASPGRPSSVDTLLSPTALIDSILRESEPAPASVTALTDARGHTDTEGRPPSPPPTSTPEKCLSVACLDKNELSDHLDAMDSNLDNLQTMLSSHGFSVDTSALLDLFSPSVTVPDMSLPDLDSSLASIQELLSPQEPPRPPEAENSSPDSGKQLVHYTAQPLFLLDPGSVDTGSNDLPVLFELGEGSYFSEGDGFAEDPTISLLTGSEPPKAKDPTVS
# Sequence of ELF1 (P32519 whole entry): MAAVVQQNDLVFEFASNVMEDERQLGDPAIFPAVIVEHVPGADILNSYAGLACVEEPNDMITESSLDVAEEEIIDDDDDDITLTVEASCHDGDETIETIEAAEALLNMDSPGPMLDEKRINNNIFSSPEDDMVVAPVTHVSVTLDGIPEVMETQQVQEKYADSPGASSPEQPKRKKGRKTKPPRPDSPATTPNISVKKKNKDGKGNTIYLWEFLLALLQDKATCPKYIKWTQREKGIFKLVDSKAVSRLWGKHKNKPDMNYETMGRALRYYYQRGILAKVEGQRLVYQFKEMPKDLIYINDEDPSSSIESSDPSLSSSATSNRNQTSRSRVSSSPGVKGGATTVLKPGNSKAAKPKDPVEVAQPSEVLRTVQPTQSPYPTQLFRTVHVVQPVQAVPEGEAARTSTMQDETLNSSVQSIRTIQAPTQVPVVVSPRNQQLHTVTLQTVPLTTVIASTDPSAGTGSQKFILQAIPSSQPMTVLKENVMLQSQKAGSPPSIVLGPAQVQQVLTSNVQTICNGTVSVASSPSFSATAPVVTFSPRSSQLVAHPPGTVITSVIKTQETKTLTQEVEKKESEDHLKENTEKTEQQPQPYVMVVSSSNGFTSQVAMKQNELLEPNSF
# Sequence of ELF4 (Q99607 whole entry): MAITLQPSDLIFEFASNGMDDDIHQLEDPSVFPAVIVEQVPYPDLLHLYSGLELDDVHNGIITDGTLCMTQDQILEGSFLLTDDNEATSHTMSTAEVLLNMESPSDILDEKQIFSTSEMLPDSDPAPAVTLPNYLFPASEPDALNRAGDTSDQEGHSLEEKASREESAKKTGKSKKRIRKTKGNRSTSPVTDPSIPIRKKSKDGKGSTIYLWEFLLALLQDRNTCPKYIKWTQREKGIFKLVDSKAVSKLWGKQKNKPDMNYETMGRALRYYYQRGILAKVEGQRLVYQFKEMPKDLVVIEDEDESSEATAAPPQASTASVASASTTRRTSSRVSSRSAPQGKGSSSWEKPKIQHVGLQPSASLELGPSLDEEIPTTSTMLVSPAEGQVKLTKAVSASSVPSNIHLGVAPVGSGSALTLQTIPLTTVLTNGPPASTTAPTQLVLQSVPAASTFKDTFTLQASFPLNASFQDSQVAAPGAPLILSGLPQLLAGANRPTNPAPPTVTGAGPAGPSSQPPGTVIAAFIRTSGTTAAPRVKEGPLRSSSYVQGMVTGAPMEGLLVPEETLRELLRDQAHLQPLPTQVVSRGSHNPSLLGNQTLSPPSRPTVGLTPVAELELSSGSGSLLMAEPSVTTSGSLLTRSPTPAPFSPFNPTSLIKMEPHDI
# Sequence of ETV1 (P50549 whole entry): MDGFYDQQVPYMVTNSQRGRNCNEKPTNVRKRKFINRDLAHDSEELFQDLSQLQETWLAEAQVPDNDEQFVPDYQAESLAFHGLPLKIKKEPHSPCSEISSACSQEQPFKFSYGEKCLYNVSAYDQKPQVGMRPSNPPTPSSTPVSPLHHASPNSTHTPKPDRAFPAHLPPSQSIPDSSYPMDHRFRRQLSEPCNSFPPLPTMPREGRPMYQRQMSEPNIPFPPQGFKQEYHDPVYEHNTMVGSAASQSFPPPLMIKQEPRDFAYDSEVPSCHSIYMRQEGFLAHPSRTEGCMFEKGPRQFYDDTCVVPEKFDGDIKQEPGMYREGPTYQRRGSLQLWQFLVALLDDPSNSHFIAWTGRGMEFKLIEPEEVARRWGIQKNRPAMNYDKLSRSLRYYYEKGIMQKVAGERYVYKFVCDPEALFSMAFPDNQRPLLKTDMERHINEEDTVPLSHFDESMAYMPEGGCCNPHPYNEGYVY
# Sequence of CRX (O43186 whole entry): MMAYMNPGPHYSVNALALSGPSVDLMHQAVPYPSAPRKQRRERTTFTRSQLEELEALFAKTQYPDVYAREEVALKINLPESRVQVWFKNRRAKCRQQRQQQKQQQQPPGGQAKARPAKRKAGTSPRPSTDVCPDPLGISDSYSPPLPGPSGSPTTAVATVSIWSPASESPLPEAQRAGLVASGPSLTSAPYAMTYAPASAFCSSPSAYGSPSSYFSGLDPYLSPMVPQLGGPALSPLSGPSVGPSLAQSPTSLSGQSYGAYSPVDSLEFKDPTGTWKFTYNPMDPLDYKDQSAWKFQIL
# Sequence of ETV5 (P41161 whole entry): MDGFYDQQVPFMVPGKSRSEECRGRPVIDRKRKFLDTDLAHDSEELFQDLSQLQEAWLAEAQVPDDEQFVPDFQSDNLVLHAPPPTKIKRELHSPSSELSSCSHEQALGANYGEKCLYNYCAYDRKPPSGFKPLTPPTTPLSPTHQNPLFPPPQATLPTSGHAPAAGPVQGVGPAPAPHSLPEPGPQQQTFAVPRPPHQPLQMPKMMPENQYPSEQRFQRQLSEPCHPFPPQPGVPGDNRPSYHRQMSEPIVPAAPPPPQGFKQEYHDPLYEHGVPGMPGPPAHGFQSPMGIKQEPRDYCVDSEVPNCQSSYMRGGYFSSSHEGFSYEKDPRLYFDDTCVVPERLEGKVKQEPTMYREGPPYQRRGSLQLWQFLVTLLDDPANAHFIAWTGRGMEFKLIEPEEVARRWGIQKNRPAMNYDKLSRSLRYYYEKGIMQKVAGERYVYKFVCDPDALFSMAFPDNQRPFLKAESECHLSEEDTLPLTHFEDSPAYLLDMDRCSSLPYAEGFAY
sequence,measurement,setting,value
GCCTTG,binding signal,FLI1,"1.34 fold enrichment (6-mer frequency, TF over GST control)"
same,binding signal,ELK1,"1.27 fold enrichment (6-mer frequency, TF over GST control)"
same,binding signal,GABPA,"1.33 fold enrichment (6-mer frequency, TF over GST control)"
same,binding signal,ERG,"1.26 fold enrichment (6-mer frequency, TF over GST control)"
same,binding signal,ELF1,"1.29 fold enrichment (6-mer frequency, TF over GST control)"
same,binding signal,EHF,"1.24 fold enrichment (6-mer frequency, TF over GST control)"
same,binding signal,SPI1,"1.25 fold enrichment (6-mer frequency, TF over GST control)"
same,binding signal,SPIB,"1.23 fold enrichment (6-mer frequency, TF over GST control)"
same,binding signal,ELK3,"1.18 fold enrichment (6-mer frequency, TF over GST control)"
same,binding signal,FEV,"1.13 fold enrichment (6-mer frequency, TF over GST control)"
same,binding signal,ETV5,"1.34 fold enrichment (6-mer frequency, TF over GST control)"
same,binding signal,HSF1,"1.06 fold enrichment (6-mer frequency, TF over GST control)"
same,binding signal,SPIC,"1.31 fold enrichment (6-mer frequency, TF over GST control)"
same,binding signal,ELF4,"1.21 fold enrichment (6-mer frequency, TF over GST control)"
same,binding signal,ELK4,"1.17 fold enrichment (6-mer frequency, TF over GST control)"
same,binding signal,ETV2,"1.09 fold enrichment (6-mer frequency, TF over GST control)"
same,binding signal,ELF3,"1.23 fold enrichment (6-mer frequency, TF over GST control)"
same,binding signal,CRX,"1.05 fold enrichment (6-mer frequency, TF over GST control)"
same,binding signal,ETV1,"1.18 fold enrichment (6-mer frequency, TF over GST control)"
